Assay results reported in PubChem BioAssay.

Tests used:
[1] = system: Botulinum neurotoxin type F light chain protease (Clostridium botulinum); assay: Clostridium botulinum type F light chain protease inhibitors, microsphere substrate cleavage, validation (AID 588459); conditions: multiplex microsphere protease substrate cleavage assay, flow cytometry; at 10 µM; hits give high values
[2] = target: Botulinum neurotoxin type A (Clostridium botulinum) (UniProt P0DPI0); assay: BoNT/A light chain protease inhibitors, biochemical, multiplex microsphere flow cytometry, validation set (AID 588460); conditions: at 10 µM, hits give high values
[3] = target: Lethal factor (Bacillus anthracis) (UniProt P15917); assay: Bacillus anthracis lethal factor inhibition, microsphere flow cytometry protease assay, validation at 10 µM (AID 588461); conditions: multiplex microsphere protease cleavage assay, hits give high values

Measured: inhibition

COc1ccc2c(CCNC(=O)c3ccc([N+](=O)[O-])cc3)c[nH]c2c1
inactive: [1] 1.6% | [2] -0.5% | [3] -5%

O=c1[nH]c(=O)n([C@H]2C[C@H](O)[C@@H](CO)O2)cc1C(F)(F)F
inactive: [1] -1% | [2] 0% | [3] 3.3%

Cc1nc(N)sc1C(=O)N/N=C/c1ccco1
inactive: [1] -4.3% | [2] 0.1% | [3] 0.8%

COc1cc2c(cc1OC)CN(Cc1ccc(C)s1)CC2
inactive: [1] 2.4% | [2] 0.7% | [3] -1.2%

CS(=O)(=O)Oc1ccc2c(c1)O/C(=C\C=C\c1ccccc1)C2=O
inactive: [1] 26.9% | [2] 28.3% | [3] 25%

O=C(OCC1OC2OC3(CCCCC3)OC2C2OC3(CCCCC3)OC12)c1ccccc1 (configuration not stated)
inactive: [1] -3.1% | [2] 2.6% | [3] -2.2%

C[C@H]1C[C@H]2[C@@H]3CCC4=CC(=O)C=C[C@]4(C)[C@@]3(Cl)[C@@H](O)C[C@]2(C)[C@@]1(O)C(=O)CO
inactive: [1] 4.5% | [2] -0.1% | [3] 2.1%

COc1ccc(N2C(=O)C3CCCN3C2=O)cc1 (configuration not stated)
inactive: [1] 1.8% | [2] 0.4% | [3] -0.1%

Cc1ccsc1C1NC(=O)c2ccccc2N1 (configuration not stated)
inactive: [1] -6.7% | [2] -1.3% | [3] -5.3%

CC(C)CN(C)Cc1c(C(=O)N2CCc3ccccc3C2)nc2ccc(Cl)cn12
inactive: [1] 2.4% | [2] 0.6% | [3] 1%

Cc1ccccc1C(=O)NCC(=O)O
inactive: [1] 1.1% | [2] 2.7% | [3] 2.8%

CC(CCCC(C)(C)O)NC(=O)c1ccc(OC2CCN(C(=O)C3CC3)CC2)cc1 (configuration not stated)
inactive: [1] 0.1% | [2] 0.7% | [3] 1%

O=C(/C=C/c1ccccc1)/C=C/c1ccccc1
inactive: [1] 0.8% | [2] 0.3% | [3] 1.5%

O=C(c1cccnc1)N1N=C(C2CC2)CC1(O)C(F)(F)F (configuration not stated)
inactive: [1] 2% | [2] 1% | [3] 4.2%

COc1ccc(/C=C\C(=O)c2c(O)ccc3c(C)cc(=O)oc23)cc1OC
inactive: [1] 1.5% | [2] 0.2% | [3] -2.9%

Cc1ncc([N+](=O)[O-])n1CC(O)CCl (configuration not stated)
inactive: [1] 3.5% | [2] -0.1% | [3] 2.5%

O=C(/C=C/c1ccc(F)cc1)N1CC[C@@]2(O)CCCC[C@H]2C1
inactive: [1] -2.9% | [2] -2.2% | [3] 5.2%

O=c1nc2n(c3c1oc1ccccc13)Cc1ccccc1-2
inactive: [1] 2.1% | [2] 0% | [3] -4.3%

CC(=O)Oc1ccc(C2OC(=O)c3ccccc3N2C(C)=O)cc1 (configuration not stated)
inactive: [1] 2% | [2] 0.3% | [3] 3.3%

COc1ccc(Cl)cc1C(=O)NCCc1ccc(S(=O)(=O)NC(=O)NC2CCCCC2)cc1
inactive: [1] -1.1% | [2] -1.6% | [3] -9.4%

O=c1c2ccccc2nnn1Cc1cccc2ccccc12
inactive: [1] 0.5% | [2] 0.7% | [3] -9.5%

O=S(=O)(CCc1nc2ccccc2[nH]1)c1ccc(Cl)cc1
inactive: [1] 3% | [2] -0.3% | [3] 3.5%

C[C@]12C=CC(=O)C=C1CCC1C3CC[C@](O)(C(=O)CO)[C@@]3(C)CC3OC312 (some centres not stated)
inactive: [1] -1.8% | [2] -2.7% | [3] -7.3%

Cc1ccc(S(=O)(=O)N2CCC(C(=O)N[C@@H](C)C(=O)NC3CCS(=O)(=O)C3)CC2)cc1 (some centres not stated)
inactive: [1] 2.1% | [2] 1.5% | [3] 11.8%

COc1ccc(CN(CCC(c2ccccc2)c2ccc(OC(C)C)cc2)C(=O)CCl)cc1OC (configuration not stated)
inactive: [1] -3.8% | [2] 0.3% | [3] -6.4%

COc1cccc(N2C(=O)CC(c3c[nH]c4ccccc34)C2=O)c1 (configuration not stated)
inactive: [1] 1.4% | [2] 2.4% | [3] -2%

Cc1ccc2[nH]c3c(c2c1)CN(C)CC3
inactive: [1] -2.8% | [2] -0.7% | [3] -15%

O=C1CCCN1CCCn1cnc2c([nH]c3ccc(F)cc32)c1=O
inactive: [1] 0% | [2] -0.3% | [3] 2.3%

CC(=O)NCCCC(=O)NC(CCC(=O)OCc1ccccc1)C(=O)OCc1ccccc1 (configuration not stated)
inactive: [1] -1% | [2] -1.4% | [3] -8.6%
